# Measured values as given in PubChem BioAssay (NCI).
# This is part of a sample that, as a whole, favours compounds with a hit. Of some 83,000 tested, about 20% had one in any assay.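 Negative percent growth values reflect cell death: -40 means 40% of the cells present at the start died, and -100 means all died.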 Values without a mark were called inactive. Calls of active or inactive are those of the source. The calls were made as follows: active = growth percent below 10; inactive = the rest.
# Experiments:
# Experiment in all cases: NCI-60 one-dose screen, 48 h (100 = growth as untreated, 0 = no growth, -100 = all killed)
# Details in all cases: 10 µM unless noted
# SR leukemia = tested on: SR leukemia
# RPMI-8226 leukemia = tested on: RPMI-8226 leukemia
# OVCAR-5 ovarian = tested on: OVCAR-5 ovarian
# OVCAR-4 ovarian = tested on: OVCAR-4 ovarian
# SK-OV-3 ovarian = tested on: SK-OV-3 ovarian
# IGROV1 ovarian = tested on: IGROV1 ovarian
# OVCAR-3 ovarian = tested on: OVCAR-3 ovarian
# HS 578T breast = tested on: HS 578T breast
# NCI/ADR-RES ovarian = tested on: NCI/ADR-RES ovarian
# T-47D breast = tested on: T-47D breast
# BT-549 breast = tested on: BT-549 breast
# MDA-MB-435 melanoma = tested on: MDA-MB-435 melanoma
# SW-620 colon = tested on: SW-620 colon
# MCF7 breast = tested on: MCF7 breast
# HCT-116 colon = tested on: HCT-116 colon
# HCC-2998 colon = tested on: HCC-2998 colon
# KM12 colon = tested on: KM12 colon
Compound,growth (SR leukemia),growth (RPMI-8226 leukemia),growth (OVCAR-5 ovarian),growth (OVCAR-4 ovarian),growth (SK-OV-3 ovarian),growth (IGROV1 ovarian),growth (OVCAR-3 ovarian),growth (HS 578T breast),growth (NCI/ADR-RES ovarian),growth (T-47D breast),growth (BT-549 breast),growth (MDA-MB-435 melanoma),growth (SW-620 colon),growth (MCF7 breast),growth (HCT-116 colon),growth (HCC-2998 colon),growth (KM12 colon)
Cc1ccc(-c2nc3nc(-c4ccc(F)cc4)nc(N4CCNCC4)c3o2)cc1,-29.5% (active),-47.2% (active),-14.6% (active),-77.1% (active),107%,42%,-94.7% (active),-5.74% (active),-19.1% (active),-27.4% (active),99.5%,66%,-79.3% (active),-74.2% (active),-92.1% (active),19.4%,-83.7% (active)
CC(C)N1CCN(Cc2ccc3c(NNC(=O)c4ccccc4)nc4cc(F)ccc4n23)CC1,8.09% (active),26.5%,59.6%,21.2%,35%,21.4%,39.8%,75.8%,6.16% (active),20.3%,45.6%,30.5%,24.9%,9.7% (active),24.5%,25%,23.1%
COc1ccc2[nH]cc(C(c3cc(F)cc(F)c3)c3c[nH]c4ccc(OC)cc34)c2c1,46.8%,57.5%,85%,93.9%,94.8%,-7.1% (active),89.9%,67.2%,72.9%,43.1%,183%,93.4%,81.6%,55.4%,52.9%,,83.6%
CC(C)CCC[C@@H](C)[C@H]1CC[C@H]2[C@@H]3CC=C4C[C@@H](C(C(=O)O)C(=O)O)CC[C@]4(C)[C@H]3CC[C@]12C,-39.7% (active),-26.9% (active),45.2%,0.439% (active),-5.5% (active),-35.5% (active),-73.5% (active),-12.7% (active),-1.29% (active),-13.8% (active),,-55.6% (active),-39.7% (active),1.84% (active),-61.3% (active),-47.5% (active),-74.4% (active)
O=C1c2ccc3c4ccc5c6c(ccc(c7ccc(c2c37)C(=O)N1CCC[P+](c1ccccc1)(c1ccccc1)c1ccccc1)c64)C(=O)N(CCC[P+](c1ccccc1)(c1ccccc1)c1ccccc1)C5=O,35.9%,21.3%,74.1%,75.9%,91.7%,29.6%,37.4%,81.2%,97.2%,41.1%,74%,0.931% (active),24.5%,37.1%,46%,25.5%,10.5%
c1ccc(C2=NN[C@H](c3cn(-c4ccccc4)nc3-c3ccccc3)C2)cc1,90.9%,86.7%,83.6%,14.8%,-1.38% (active),62.1%,2.11% (active),,48.9%,43.5%,48.7%,67%,55.7%,74.4%,22.8%,64.6%,62.8%
c1ccc(CNc2c3ccccc3nc3ccccc23)cc1,11.7%,7.65% (active),45.7%,43.2%,46.7%,29.8%,51.7%,56.1%,37.6%,37.7%,72.8%,42.8%,24.5%,12%,8.4% (active),38.2%,30.5%
N#CC1=C(N)Oc2c(sc3c(Br)cccc23)C1c1ccc(F)cc1 (centres undefined),5.83% (active),16.7%,30.9%,56.4%,37.4%,26.9%,9.66% (active),42%,9.77% (active),50%,25.3%,-10.3% (active),32.2%,12.1%,11.9%,23.5%,23.1%
Cc1cccnc1NC(=S)Nc1ncccc1C,88.5%,80.9%,124%,134%,-65.6% (active),103%,100%,111%,117%,99.7%,96.1%,83.9%,111%,82.9%,101%,,107%
O=C1Nc2ccccc2/C1=C\c1nc(-c2ccccc2)n2ccccc12,101%,81.9%,90.6%,73.7%,81%,,115%,118%,93.9%,43.1%,85.5%,90.5%,103%,52.9%,76.3%,,
N#C/C(=C\c1ccc(Br)cc1)n1nnc2ccc(F)cc21,-11.9% (active),-35.4% (active),3.03% (active),24.9%,51.6%,-31.2% (active),-45.3% (active),3.56% (active),1.62% (active),8.46% (active),1.54% (active),-34.1% (active),-48.4% (active),5.23% (active),-75.3% (active),-63.6% (active),-24.7% (active)
CCN(CC)c1ccc(/C=C/C(=O)c2ccc(Nc3nc(Nc4ccccc4)nc(Nc4ccccc4)n3)cc2)cc1,39%,-23.6% (active),71.3%,58.5%,77.4%,47.8%,46.5%,26.2%,39.1%,12.3%,,51.4%,70.3%,29.2%,50.2%,66.5%,45.4%
Cc1cccc(N2CCN(CC(O)COc3ccc(Cl)cc3)CC2)c1 (centres undefined),79.7%,77.6%,116%,115%,-100% (active),92.7%,111%,115%,105%,94.4%,100%,84.1%,103%,121%,89.9%,,97.1%
COc1cc(OC)cc(C2=C3CC[C@@H]4[C@H](CC[C@]5(C)C(=O)CC[C@@H]45)C3=CC3C(O)c4cccnc4N4C(=O)COC234)c1 (some centres undefined),82.3%,96.2%,95.5%,87.1%,116%,101%,115%,,105%,107%,94.7%,104%,103%,103%,97%,96.6%,102%
COCCNC(=O)c1ccc(-c2nc3ccc4[nH]ncc4c3c3c2CCCC3)cc1,5.46% (active),29.6%,67.8%,61.9%,6.55% (active),15.8%,56%,-6.17% (active),63.9%,44.5%,10.3%,16.4%,11%,35.9%,13%,47.5%,19.7%
CCN1C(=O)N(CC)C2C1NN=c1s/c(=C\c3cccc([N+](=O)[O-])c3)c(=O)n12 (centres undefined),12.7%,22.8%,33%,51.1%,38.3%,22.6%,1.4% (active),17.6%,9.2% (active),59.3%,12.5%,-30.4% (active),,17.1%,11%,15.9%,12.1%
Cc1nc(-c2ccccc2)cc2c(O)c(C(=O)NN)[nH]c(=O)c12,106%,103%,110%,112%,103%,7.89% (active),105%,109%,118%,92.4%,193%,109%,97.5%,77.8%,110%,,115%
O=S(=O)(Nc1cc(Br)c(O)c2ccccc12)c1ccc(F)cc1,11.6%,27.2%,113%,-97.5% (active),99.7%,81.4%,-0.424% (active),98.3%,4.65% (active),6.12% (active),100%,-90.4% (active),104%,49.1%,51%,97.8%,86.4%
